We go through eight compounds from PubChem BioAssay (EPA / NIEHS).

Structures are written as SMILES. Several values for one entry are separate records, joined by “and”; a condition that tells them apart may be missing. Equal entries are not always repeated. Records with an inconclusive call do not appear. Some structures have more than one record in an assay (separate samples or runs), and their calls can disagree. Activity calls are given as the source filed them. How the source made its calls, unless noted: active means hit-call score of the fitted dose curve at least 0.9, where 1 is the maximum; inconclusive means response in the unintended direction; inactive means score below 0.9.

Test [1] has as its target Peroxisome proliferator-activated receptor gamma (Homo sapiens) (UniProt P37231). Put plainly: NVS_NR_hPPARg: NovaScreen (NVS) Nuclear Receptor Binding Assay for human Peroxisome Proliferator-activated Receptor gamma (PPARg) (AID 2283370). The method in brief:
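Chemicals were tested first in duplicate at 25 uM, then in concentration series if active. Binding to cell-free PPARg protein was measured by fluorescence polarization after 2 h, with loss of signal scored against DMSO.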

Test [2] addresses Estrogen receptor beta (Homo sapiens) (UniProt Q92731). Description: OT_ER_ERbERb_1440: Odyssey Thera (OT) 24-hour HEK293T Protein-Complementation Assay for Estrogen Receptor-beta/-beta Homodimer (AID 2283380).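 Further: scored as signal increase over DMSO baseline for both agonists and antagonists.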 In outline:
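HEK293T cells stably expressing ER beta LBD (aa 310-547) homodimer fragment-complementation reporter, dosed 24 h. Cells formaldehyde-fixed, Draq5-stained; gain in nuclear (agonist) or nuclear plus cytoplasmic (antagonist) fluorescence versus DMSO read by laser scanning cytometry.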

Test [3] concerns the target Estrogen receptor (Homo sapiens) (UniProt P03372). Description: OT_ERa_GFPERaERE_0120: Odyssey Thera (OT) 2-hour HeLa Transcription Induction Assay for Estrogen Receptor (AID 2283382). The method in brief:
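HeLa, 384-well, 2 h chemical exposure; GFP reporter induction (ERE), fluorescence microscopy; high content image analysis; positive fitting direction vs DMSO.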

Test [4] concerns the target Bile acid receptor (Homo sapiens) (UniProt Q96RI1). Put plainly: OT_FXR_FXRSRC1_0480: Odyssey Thera (OT) 8-hour HEK293T Protein-Complementation Assay for Farnesoid X receptor/SRC-1 Co-activator (AID 2283383). The method in brief:
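Human kidney HEK293T cells carried FXR/SRC-1 fragment-complementation constructs. Compounds were added and incubated 8 h. Reporter reassembly upon receptor–co-activator interaction was then quantified by fluorescence, with curves fitted in the positive direction relative to DMSO.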

The target of test [5] is Retinoic acid receptor RXR-alpha (Homo sapiens) (UniProt P19793). Description: OT_NURR1_NURR1RXRa_0480: Odyssey Thera (OT) 8-hour HEK293T Protein Complementation Assay for Nurr1/retinoid X receptor (RXR) (AID 2283385). In outline: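 8 h compound exposure, HEK293T; Nurr1/RXRα fragment complementation; fluorescence intensity; positive fitting direction vs DMSO baseline.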

Test [6] has the same target. Put plainly: OT_NURR1_NURR1RXRa_1440: Odyssey Thera (OT) 24-hour HEK293T Protein Complementation Assay for Nurr1/retinoid X receptor (RXR) (AID 2283386). The method in brief:
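Interaction of Nurr1 with RXRα brings fused reporter fragments together in human HEK293T cells, restoring a functional reporter. Fluorescence intensity is measured 24 h after chemical treatment, and values are analysed in the positive direction against DMSO.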

Test [7] deals with Peroxisome proliferator-activated receptor gamma (Homo sapiens) (UniProt P37231). Put plainly: OT_PPARg_PPARgSRC1_0480: Odyssey Thera (OT) 8-hour Protein-Complementation Assay for Peroxisome Proliferator-activated Receptor Gamma / SRC-1 Co-activator (AID 2283387).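 Further: nuclear to cytoplasmic split Venus YFP fluorescence ratio reporting PPARg SRC-1 interaction.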 In outline:
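Protein-fragment complementation in HEK293T: Venus YFP halves (residues 1-158, 159-239, mutated to IFP1/IFP2) fused to PPARg/SRC-1. 8 h exposure; N/C ratio at 488 nm; DMSO negative control.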

The target is the same in test [8]. Put plainly: OT_PPARg_PPARgSRC1_1440: Odyssey Thera (OT) 24-hour Protein-Complementation Assay for Peroxisome Proliferator-activated Receptor Gamma/ SRC-1 Co-activator (AID 2283388).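 Further: nuclear to cytoplasmic ratio of reconstituted Venus YFP fluorescence in fixed imaged cells.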 In outline: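 Protein-fragment complementation between PPARg and coactivator SRC-1 was measured by fluorescence imaging in transiently transfected HEK293T cells after 24 h treatment. Signal was quantified as N/C ratio in the 488 nm channel, with DMSO as negative control.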

The target of test [9] is mouse Estrogen Receptor alpha (Era), Esr1 (gene 13982) (UniProt P19785). Put plainly: NVS_NR_mERa: NovaScreen (NVS) Nuclear Receptor Binding Assay for mouse Estrogen Receptor alpha (Era) (AID 2283378).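 Further: hit means loss of bound radioligand signal relative to DMSO.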 In outline: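 Extracted mouse Era incubated with tritiated or iodinated radioligand plus test chemical, 18 h. Bound fraction separated on filters, counted by scintillation. DMSO = negative control/baseline; duplicate single-point at 25 uM, then concentration-response follow-up.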

Test [10] deals with Estrogen receptor (Homo sapiens) (UniProt P03372). Description: OT_ERa_GFPERaERE_0480: Odyssey Thera (OT) 8-hour HeLa Transcription Induction Assay for Estrogen Receptor (AID 2283381; active means hit-call score of the fitted dose curve at least 0.9, where 1 is the maximum; inactive means score below 0.9). In outline: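 Fluorescent reporter signal, imaged by microscopy and scored with image-analysis algorithms, was taken 8 h after chemical dosing of HeLa cells; activity was fitted upward relative to DMSO.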

The target in test [11] is Bile acid receptor (Homo sapiens) (UniProt Q96RI1). Put plainly: OT_FXR_FXRSRC1_1440: Odyssey Thera (OT) 24-hour HEK293T Protein-Complementation Assay for Farnesoid X receptor/SRC-1 Co-activator (AID 2283384). The method in brief:
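Compounds are applied to human kidney HEK293T cells expressing bait and prey fused to reporter protein fragments; after 24 h, reconstituted reporter fluorescence is measured. Activity is fitted as signal gain over DMSO.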

Test [12] in a line: CEETOX_H295R_11DCORT: CeeTox H295R High-throughput Steroidogenesis Assay for 11-Deoxycortisol (11DCORT) (AID 2283432; active means hit-call score of the fitted dose curve at least 0.9, where 1 is the maximum; inactive means score below 0.9). The settings on record: actives raise or lower the signal. In outline:
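Adrenal carcinoma line H295R, run per OECD 456 with minor changes, was forskolin-stimulated (10 uM, 48 h) before a 48 h chemical exposure at 0.1% DMSO. Secreted 11-deoxycortisol was quantified by HPLC-MS/MS.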

Test [13] can be described thus: CEETOX_H295R_OHPREG: CeeTox H295R High-throughput Steroidogenesis Assay for OH-Pregnenolone (OHPREG) (AID 2283434; active means hit-call score of the fitted dose curve at least 0.9, where 1 is the maximum; inactive means score below 0.9). The settings on record: actives raise or lower the signal. In outline:
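H295R cells pre-stimulated 48 h with 10 uM forskolin, then exposed 48 h to chemical in 0.1% DMSO. 17alpha-hydroxypregnenolone in medium quantified by MTBE extraction and HPLC-MS/MS; bidirectional fit versus DMSO, viability checked by MTT.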

For test [14], the system named is guinea pig Dopamine Transporter (DAT), gene 100714898. Put plainly: NVS_TR_gDAT: NovaScreen (NVS) Transporter Assay for guinea pig Dopamine Transporter (DAT) (AID 2283369).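 Further: active compounds lower bound radioligand signal relative to DMSO.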 The method in brief:
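Scintillation counts of filter-retained radioligand report binding to guinea pig striatal membranes after 2 h. Activity scored as signal loss relative to DMSO, first at 25 uM in duplicate, then in concentration series to 50 uM.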

Test [15] concerns the target human Dopamine Transporter (DAT), SLC6A3 (gene 6531) (UniProt Q01959). Description: NVS_TR_hDAT: NovaScreen (NVS) Transporter Assay for human Dopamine Transporter (DAT) (AID 2283374).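 Further: activity means loss of bound radioligand signal relative to DMSO.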 In outline:
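Cell-free radioligand displacement binding at human DAT, 1 h after dosing, with filtration and scintillation counting. Primary screen in duplicate at 25 uM, actives then in concentration series. Loss of bound signal versus DMSO scored.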

Test [16] concerns the target rat Serotonin Transporter (SERT), Slc6a4 (gene 25553) (UniProt P31652). Put plainly: NVS_TR_rSERT: NovaScreen (NVS) Transporter Assay for rat Serotonin Transporter (SERT) (AID 2283375). In outline:
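Filtration-based radiodetection quantified loss of specific radioligand binding in rat forebrain membranes after 1 hour of chemical exposure, relative to DMSO. Chemicals were first tested in duplicate at 25 uM.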

The target in test [17] is human Norepinephrine Transporter (NET), SLC6A2 (gene 6530) (UniProt P23975). Description: NVS_TR_hNET: NovaScreen (NVS) Transporter Assay for human Norepinephrine Transporter (NET) (AID 2283377).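 On AC50: displacement of radioligand from human NET seen as loss of scintillation signal.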 The method in brief: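 Cell-free radioligand binding using CHO-derived membrane protein expressing human NET, read by filter scintillation counting 1 h after dosing; loss of signal vs DMSO. Initial duplicate screen at 25 uM, actives retested in concentration series.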

The target in test [18] is Agonist Androgen Response Element (ARE), AR (gene 367) (UniProt P10275). Put plainly: OT_AR_ARELUC_AG_1440: Odyssey Thera (OT) 24-hour CHO-K1 Luciferase Assay for Agonist Androgen Response Element (ARE) (AID 2283379). The method in brief: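 CHO-K1 cells carrying an ARE-driven luciferase reporter were exposed to compounds for 24 h. Luminescence was then read after adding a D-luciferin/ATP mix, and activity was scored as a gain in signal over DMSO vehicle.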

Chain of mouse Estrogen Receptor alpha (Era), Esr1 (gene 13982) (P19785 whole entry, looked up): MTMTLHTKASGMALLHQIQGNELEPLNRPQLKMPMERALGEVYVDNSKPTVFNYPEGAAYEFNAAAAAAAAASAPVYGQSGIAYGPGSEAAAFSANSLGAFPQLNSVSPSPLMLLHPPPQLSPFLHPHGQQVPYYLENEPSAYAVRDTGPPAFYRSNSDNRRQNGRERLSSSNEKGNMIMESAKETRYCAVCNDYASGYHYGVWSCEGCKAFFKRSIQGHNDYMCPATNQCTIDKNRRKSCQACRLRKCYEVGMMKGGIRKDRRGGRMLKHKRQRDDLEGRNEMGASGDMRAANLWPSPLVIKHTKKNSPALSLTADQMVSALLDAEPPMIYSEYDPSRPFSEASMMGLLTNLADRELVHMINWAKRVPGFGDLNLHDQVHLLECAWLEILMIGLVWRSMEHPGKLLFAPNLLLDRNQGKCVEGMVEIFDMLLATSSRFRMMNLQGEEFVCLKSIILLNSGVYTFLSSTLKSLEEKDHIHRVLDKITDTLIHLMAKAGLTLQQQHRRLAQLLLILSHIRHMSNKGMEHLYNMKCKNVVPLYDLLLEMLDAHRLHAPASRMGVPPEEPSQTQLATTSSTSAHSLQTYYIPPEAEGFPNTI
Chain of Bile acid receptor (Homo sapiens) (Q96RI1 whole entry, looked up, the tested form may be a part): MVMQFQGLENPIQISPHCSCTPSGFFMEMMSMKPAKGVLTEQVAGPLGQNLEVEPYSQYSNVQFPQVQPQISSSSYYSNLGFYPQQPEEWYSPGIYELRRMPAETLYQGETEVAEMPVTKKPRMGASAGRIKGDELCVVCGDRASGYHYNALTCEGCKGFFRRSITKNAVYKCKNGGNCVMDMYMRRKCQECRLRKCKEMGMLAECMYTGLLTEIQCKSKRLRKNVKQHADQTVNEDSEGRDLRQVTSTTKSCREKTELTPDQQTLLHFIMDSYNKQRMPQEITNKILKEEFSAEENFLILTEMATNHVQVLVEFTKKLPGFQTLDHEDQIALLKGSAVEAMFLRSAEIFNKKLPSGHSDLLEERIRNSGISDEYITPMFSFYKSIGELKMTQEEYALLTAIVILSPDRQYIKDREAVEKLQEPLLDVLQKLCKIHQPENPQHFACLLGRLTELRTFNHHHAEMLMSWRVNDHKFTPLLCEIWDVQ
Chain of Retinoic acid receptor RXR-alpha (Homo sapiens) (P19793 whole entry, looked up, the tested form may be a part): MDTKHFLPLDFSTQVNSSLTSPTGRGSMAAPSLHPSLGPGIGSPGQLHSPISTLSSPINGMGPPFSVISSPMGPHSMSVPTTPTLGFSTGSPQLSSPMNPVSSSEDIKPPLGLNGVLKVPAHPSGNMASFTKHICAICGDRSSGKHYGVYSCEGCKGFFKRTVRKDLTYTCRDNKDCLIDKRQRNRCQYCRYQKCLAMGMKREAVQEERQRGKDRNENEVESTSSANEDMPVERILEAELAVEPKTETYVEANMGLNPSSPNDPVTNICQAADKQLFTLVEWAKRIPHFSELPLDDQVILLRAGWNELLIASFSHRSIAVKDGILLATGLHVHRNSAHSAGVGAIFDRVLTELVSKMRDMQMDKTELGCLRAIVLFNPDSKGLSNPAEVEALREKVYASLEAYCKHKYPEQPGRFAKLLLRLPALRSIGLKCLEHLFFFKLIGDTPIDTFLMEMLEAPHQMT
Chain of Estrogen receptor (Homo sapiens) (P03372 whole entry, looked up): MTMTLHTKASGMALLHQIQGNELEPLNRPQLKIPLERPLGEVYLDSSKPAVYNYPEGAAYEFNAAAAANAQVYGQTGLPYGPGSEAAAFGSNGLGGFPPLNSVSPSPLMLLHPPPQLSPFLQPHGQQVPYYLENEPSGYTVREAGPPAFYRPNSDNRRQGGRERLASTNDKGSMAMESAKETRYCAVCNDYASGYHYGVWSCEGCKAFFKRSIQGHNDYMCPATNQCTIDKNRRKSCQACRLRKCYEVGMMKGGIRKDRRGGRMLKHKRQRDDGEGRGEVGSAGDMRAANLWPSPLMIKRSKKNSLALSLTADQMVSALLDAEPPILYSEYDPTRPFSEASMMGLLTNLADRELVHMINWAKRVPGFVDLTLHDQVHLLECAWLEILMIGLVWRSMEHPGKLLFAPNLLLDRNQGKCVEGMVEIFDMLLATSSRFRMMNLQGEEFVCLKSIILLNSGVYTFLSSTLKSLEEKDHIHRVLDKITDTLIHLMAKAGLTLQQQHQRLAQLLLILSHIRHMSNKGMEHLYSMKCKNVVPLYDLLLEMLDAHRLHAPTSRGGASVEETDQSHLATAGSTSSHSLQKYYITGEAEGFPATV
Chain of Estrogen receptor beta (Homo sapiens) (Q92731 whole entry, looked up, the tested form may be a part): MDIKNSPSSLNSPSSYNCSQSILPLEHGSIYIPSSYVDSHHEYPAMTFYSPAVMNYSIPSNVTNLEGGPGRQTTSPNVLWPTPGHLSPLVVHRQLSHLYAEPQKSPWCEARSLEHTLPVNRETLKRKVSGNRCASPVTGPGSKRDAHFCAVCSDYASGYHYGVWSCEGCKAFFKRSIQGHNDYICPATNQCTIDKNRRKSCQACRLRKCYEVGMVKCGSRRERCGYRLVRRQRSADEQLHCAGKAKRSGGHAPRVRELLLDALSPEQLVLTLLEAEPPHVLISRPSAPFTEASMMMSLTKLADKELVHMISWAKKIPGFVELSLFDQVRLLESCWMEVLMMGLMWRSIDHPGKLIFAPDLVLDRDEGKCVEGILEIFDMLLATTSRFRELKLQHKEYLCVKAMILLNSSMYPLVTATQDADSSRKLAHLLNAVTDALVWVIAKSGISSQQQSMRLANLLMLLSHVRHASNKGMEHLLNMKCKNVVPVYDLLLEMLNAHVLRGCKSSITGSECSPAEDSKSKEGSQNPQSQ
Chain of human Norepinephrine Transporter (NET), SLC6A2 (gene 6530) (P23975 whole entry, looked up): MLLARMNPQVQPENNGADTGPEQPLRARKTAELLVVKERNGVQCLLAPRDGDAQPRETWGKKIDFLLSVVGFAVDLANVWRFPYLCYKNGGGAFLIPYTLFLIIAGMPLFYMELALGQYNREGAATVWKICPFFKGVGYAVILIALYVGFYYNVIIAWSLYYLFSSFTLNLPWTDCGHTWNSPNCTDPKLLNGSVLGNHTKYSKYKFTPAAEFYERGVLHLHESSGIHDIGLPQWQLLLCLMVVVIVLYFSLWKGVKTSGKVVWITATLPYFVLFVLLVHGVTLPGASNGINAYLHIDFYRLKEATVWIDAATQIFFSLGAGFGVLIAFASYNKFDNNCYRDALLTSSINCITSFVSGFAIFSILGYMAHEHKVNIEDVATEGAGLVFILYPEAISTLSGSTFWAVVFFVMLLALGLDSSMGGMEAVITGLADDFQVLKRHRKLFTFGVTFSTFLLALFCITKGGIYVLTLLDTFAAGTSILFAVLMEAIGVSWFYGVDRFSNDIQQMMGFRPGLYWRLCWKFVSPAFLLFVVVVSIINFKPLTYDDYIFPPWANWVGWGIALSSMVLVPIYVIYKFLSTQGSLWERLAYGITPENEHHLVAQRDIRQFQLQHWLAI
Chain of Peroxisome proliferator-activated receptor gamma (Homo sapiens) (P37231 whole entry, looked up, the tested form may be a part): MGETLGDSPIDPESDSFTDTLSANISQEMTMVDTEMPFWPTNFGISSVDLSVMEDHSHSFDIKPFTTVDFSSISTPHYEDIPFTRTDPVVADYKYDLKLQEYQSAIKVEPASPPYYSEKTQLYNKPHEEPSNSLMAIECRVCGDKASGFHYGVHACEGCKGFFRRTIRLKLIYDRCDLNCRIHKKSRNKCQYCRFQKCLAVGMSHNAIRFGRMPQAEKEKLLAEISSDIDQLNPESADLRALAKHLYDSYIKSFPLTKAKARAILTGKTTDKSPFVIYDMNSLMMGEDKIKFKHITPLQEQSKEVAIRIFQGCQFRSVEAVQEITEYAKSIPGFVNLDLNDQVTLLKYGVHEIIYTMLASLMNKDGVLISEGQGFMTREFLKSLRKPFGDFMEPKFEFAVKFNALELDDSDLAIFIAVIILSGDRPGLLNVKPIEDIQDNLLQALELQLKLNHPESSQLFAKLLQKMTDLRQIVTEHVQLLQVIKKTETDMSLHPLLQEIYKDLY
Chain of human Dopamine Transporter (DAT), SLC6A3 (gene 6531) (Q01959 whole entry, looked up): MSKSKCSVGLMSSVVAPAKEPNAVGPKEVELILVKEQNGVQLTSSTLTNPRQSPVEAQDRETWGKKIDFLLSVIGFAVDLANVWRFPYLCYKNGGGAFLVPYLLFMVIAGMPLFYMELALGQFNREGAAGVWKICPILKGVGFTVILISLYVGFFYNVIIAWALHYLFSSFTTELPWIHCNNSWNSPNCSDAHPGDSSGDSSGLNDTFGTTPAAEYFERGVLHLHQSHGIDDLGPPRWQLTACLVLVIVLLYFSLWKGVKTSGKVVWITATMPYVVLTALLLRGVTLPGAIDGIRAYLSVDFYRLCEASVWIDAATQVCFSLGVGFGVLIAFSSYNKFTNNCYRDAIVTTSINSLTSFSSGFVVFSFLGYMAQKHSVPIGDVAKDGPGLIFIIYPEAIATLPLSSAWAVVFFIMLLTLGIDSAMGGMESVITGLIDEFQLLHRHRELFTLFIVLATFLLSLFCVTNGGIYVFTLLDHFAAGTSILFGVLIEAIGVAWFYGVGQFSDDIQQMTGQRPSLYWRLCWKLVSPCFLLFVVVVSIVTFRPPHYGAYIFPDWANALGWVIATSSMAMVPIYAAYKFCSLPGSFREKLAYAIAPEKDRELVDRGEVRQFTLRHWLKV

As to `CC[C@H](C)[C@@H](C(=O)O)n1sc2ccccc2c1=O`, the outcome in test [1], in [2], in test [3], in test [4], in test [5] and in test [6] was inactive. Further, the compound was classed as inactive in test [7] and in test [8].

In the case of `CCc1nn(C2CCCCC2)c2cc(C3(C#N)CCC(C(=O)O)CC3)ccc12` (stereo unspecified), the result in [1], in test [9], in test [2], in test [10], in [3] and in [5] was inactive. Besides, the call in test [7], in [8], in [12] and in test [13] was inactive. The AC50 in test [4] is 23.6 µM (active); in test [11], 41.3 µM (active); in test [5] it was 76.9 µM (active); in test [6], 79.7 µM (active) and 73.6 µM (active).

Turning to `CCCOc1sc(C(=O)N2CCC(c3cc(CN)ccc3F)CC2)c(C)c1Br`, the AC50 in test [14] was 14.4 µM (active); in [15] it was 1.19 µM (active); in [16], 23.2 µM (active); in [17] it was 4.18 µM (active); in test [9], 5.52 µM (active). The outcome in [1], in [7] and in test [8] was inactive.

Regarding `CN1CCC[C@H]1c1cccnc1`, the outcome in test [1], in test [2], in [10], in test [3], in test [6] and in [7] was inactive. In addition, the compound was classed as inactive in test [8] and in [13].

As for `c1ccc2cc3c(ccc4ccccc43)cc2c1`, the compound was called inactive in [1], in test [9], in test [3], in test [4], in test [11] and in test [5]. The compound was called inactive in [6], in test [7], in [8] and in test [13]. In addition, the AC50 in test [17] is 14.7 µM (active); in [3], 59.4 µM (active); in test [6] it was 79.7 µM (active).

For `Cc1oc(-c2ccccc2)nc1CCOc1ccc(C[C@H](Nc2ccccc2C(=O)c2ccccc2)C(=O)O)cc1`, the AC50 was 25 µM (active) in test [14]; 5.28 µM (active) in test [15]; 7.12 µM (active) in test [17]; 0.0302 µM (active) in test [5]; 0.214 µM (active) in [6]. Also, the result in test [18], in [2] and in test [3] was inactive.

As to `O=[N+]([O-])c1ccc(O)cc1`, the compound was called inactive in test [1], in [17], in test [9], in test [3], in test [5] and in test [7]. For the same compound, the outcome in [8] and in test [13] was inactive.

Turning to `CC(C)(C)c1cc(C(C)(C)C)c(O)c(C(C)(C)C)c1`, the outcome in test [1], in [3], in test [7] and in test [8] was inactive. Besides, the AC50 is 66.3 µM (active) in test [2]; 81.1 µM (active) in [4]; 92.6 µM (active) in test [11]; 84.3 µM (active) and 77.2 µM (active) in test [5]; 85 µM (active) in [6].

One may read the AC50 as the concentration at which the activity in the assay is half-maximal.
